Results published in PubChem BioAssay (NCI).
Compounds without any hit were thinned out: in the full panel of roughly 79,000, 15% have a hit. Unmarked numbers belong to inactive results. The source made the active and inactive calls. Cut-off read from the data, not from the text of the source: active = growth inhibition above about 70%; inactive = the rest. Where a SMILES comes first, the peptide text is derived from it. The star is where a group is joined. Boc = CC(C)(C)OC(=O)*; tBu = CC(C)(C)*

Experiments:
[1] = NCI Yeast Anticancer Drug Screen. Data for the rad50 strain (AID 155);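 note: 0% = growth of vehicle-only cultures of the same strain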; conditions: S. cerevisiae rad50 strain growth inhibition; at 50.0 µM; stronger effect = higher value
Outline: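 DNA repair mutant yeast, compound exposure, growth read-out; inhibition is taken relative to vehicle.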

[2] = NCI Yeast Anticancer Drug Screen. Data for the mec2-1 strain (AID 157); conditions: S. cerevisiae mec2-1 strain, at 50.0 µM, stronger effect = higher value
Outline: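 Readout is yeast growth inhibition, normalised to vehicle-treated controls, in the mec2-1 strain exposed to compound.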

[3] = NCI Yeast Anticancer Drug Screen. Data for the sgs1 mgt1 strain (AID 161);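 note: 0% = growth of cultures given vehicle only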; conditions: S. cerevisiae sgs1 mgt1 strain, at 50.0 µM, stronger effect = higher value
Outline: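 Yeast cells carrying a defined DNA-repair defect were exposed to test compounds. Growth inhibition was measured relative to vehicle-treated controls.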

[4] = NCI Yeast Anticancer Drug Screen. Data for the cln2 rad14 strain (AID 165);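 note: 0% = growth equal to vehicle treated cultures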; conditions: S. cerevisiae cln2 rad14 strain, at 50.0 µM, stronger effect = higher value
Outline: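 Relative to vehicle controls, growth inhibition of compound-treated cln2 rad14 yeast was recorded.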

[5] = NCI Yeast Anticancer Drug Screen. Data for the bub3 strain (AID 167); conditions: S. cerevisiae bub3 mutant strain, at 50.0 µM, stronger effect = higher value
Outline: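 In this screen, a yeast mutant lacking normal mitotic checkpoint function is challenged with compound. Relative growth versus vehicle gives the inhibition value.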

[6] = NCI Yeast Anticancer Drug Screen. Data for the mlh1 rad18 strain (AID 175); conditions: S. cerevisiae mlh1 rad18 strain growth inhibition; at 50.0 µM; stronger effect = higher value
Outline: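 Test agents were incubated with a yeast strain of defined genotype (DNA damage repair defect). Inhibition of growth was derived by comparison with vehicle-exposed cultures.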

SMILES | growth inhibition [1] [%] | growth inhibition [2] | growth inhibition [3] | growth inhibition [4] [%] | growth inhibition [5] | growth inhibition [6]
O=C(CNOCc1ccccc1)OCc1ccccc1 | 25.5 | 16.1% | 2.65% | -6.8 | 3.45% | 19.4%
CC1(C)C(=O)OC(n2ccc(=O)[nH]c2=O)C1=O (configuration not stated) | 7.15 | -11.2% | -7.75% | -43.9 | -10.8% | 12.7%
Cc1ccc(N)c(C(=O)Nc2ccc(Br)cc2)c1 | -19.6 | -18.6% | -10.1% | -8.85 | -17.6% | -16.6%
CC(OC(C)(C)C)C(NC(=O)C(N)CCCCNC(=O)OC(C)(C)C)C(=O)NC(Cc1ccccc1)C(=O)O (configuration not stated) (H-Lys(Boc)-Thr(tBu)-Phe-OH; configuration not given here) | -37.3 | -11.6% | -39.4% | -14.8 | -5% | -15%
O=c1[nH]c(=O)n(C2OC(COP(=O)(O)OP(=O)(O)OC3OC(CO)C(O)C(O)C3O)C(O)C2O)cc1F (configuration not stated) | 1.15 | 3.65% | 8.8% | 18.9 | -15.3% | 9.85%
CCC1CCC(OC(=O)Nc2cccc3ccccc23)CC1 (configuration not stated) | 12.2 | -26.1% | -5.35% | 3.7 | 4.85% | -10.4%
CCOC(=O)Nc1nc2c(s1)c([N+](=O)[O-])cn2C | 11.6 | 7% | 17.1% | 2.45 | 4.6% | 20.6%
CCC(=O)OCCCC1CCCO1 (configuration not stated) | 7.85 | -0.55% | 1.05% | -9.8 | 2% | -2.05%
Clc1cnc2ccccc2c1 | 24.4 | 6% | 14.1% | 22.8 | 2.7% | 28.8%
CCCOC(=O)OCCC | -9.8 | -37.3% | -4.9% | 2.9 | -31.8% | -10.9%
COc1cc2c(cc1C(C)c1ccc(OCc3ccccc3)cc1)OCO2 (configuration not stated) | -1.3 | -1.1% | -8.6% | -13.1 | 0% | 9.65%
CCC1=C(C)C(=O)OC1n1ccc(=O)[nH]c1=O (configuration not stated) | -11.6 | -2.75% | 2.8% | -37 | -5% | -3.5%
CCOC(=O)C(Cc1cn(C(C)=O)c2ccccc12)P(=O)(OCC)OCC (configuration not stated) | -12.7 | -21.6% | -15.2% | -1.15 | 1.05% | -27%
O=C(NO)c1ccc([N+](=O)[O-])cc1 | 58.2 | 31.1% | 46.3% | 7.05 | 17.8% | 22.2%
Cc1ccc(S(=O)(=O)OCC2C(c3ccccc3)CCC(c3ccccc3)C2COS(=O)(=O)c2ccc(C)cc2)cc1 (configuration not stated) | -5.6 | -5.4% | -16.1% | -28.6 | 4.25% | 4.45%
Cc1csc2nc(-c3ccncc3)cn12 | 10.7 | 10.1% | -14% | 1.4 | 37.1% | 23.1%
CCCCCCCCCCCCNCC(O)c1cc(-c2ccccc2)nc2c(Cl)cc(Cl)cc12 (configuration not stated) | 8.1 | 8.9% | 31.9% | 29.1 | -8% | 26.5%
CN1OC(CO)CC12C1CC3CC(C1)CC2C3 (configuration not stated) | -41 | -19.1% | -53.5% | -3.4 | -42.7% | -53.8%
COC(=O)C(Cc1nc2ccc(Cl)cc2[nH]c1=O)/C(=N/O)C(=O)Nc1cccc(Cl)c1C (configuration not stated) | 22.6 | 0.95% | 0.85% | -40.9 | 0.3% | -4.55%
CC(C)(C)OC(=O)N/N=C\c1ccnc2ccccc12 | -8.1 | -8.75% | 3.2% | -15.7 | -6.5% | -1.95%
CC(CCc1cccc2ccccc12)C(=O)O (configuration not stated) | 29.6 | 30.4% | 28.9% | 26.1 | 30.3% | 43.3%

SMILES | growth inhibition [1] [%] | growth inhibition [2] | growth inhibition [3] | growth inhibition [4] [%] | growth inhibition [5] | growth inhibition [6]
O=C(O)CC(NC(=O)/C(=C/c1ccccc1)NC(=O)c1ccccc1)C(=O)O (configuration not stated) | -2.45 | 0.65% | 2.95% | 6.85 | 25.1% | -22.1%
Cc1ccc(NC(=O)c2ccc(Cl)cc2)cc1 | -8.3 | 1.2% | 8.85% | 3.3 | 0% | -3.55%
CCOC(=O)c1c(Nc2ccc(OC)cc2)n[nH]c1C | -7.85 | -34.3% | 15.6% | 9.6 | 8.65% | -8.65%
COC(=O)C1=C(C)N(NC(N)=O)C2(N)N(NC(N)=O)C(C)=C(C(=O)OC)C12C(=O)OC (configuration not stated) | -9.65 | -31.2% | -43.2% | -9.7 | -4% | -26.4%
Cn1ccccc1=O | 36.8 | -26.7% | -8.55% | -56.5 | 3.4% | 27.2%
NC(=NCC(O)c1ccccc1)Nc1ccccc1 (configuration not stated) | 0.75 | -8.6% | 15.1% | 6.1 | 18.1% | 10.6%
Nc1[nH]c(=S)nc2snnc12 | 3 | -6.6% | 9.4% | 11.2 | 3.1% | 14.8%
Cc1ccc(S(=O)(=O)C(C#N)CCC(=O)c2ccc(Cl)cc2)cc1 (configuration not stated) | 6.25 | 3.55% | 6.75% | 9.45 | 10.2% | 17.6%
CC(C)(C)c1c(C#N)nnc2cc(-c3ccccc3)nn12 | 7 | 8.85% | 21.9% | 25.1 | -17.3% | 9.15%
Cn1c([N+](=O)[O-])cnc1COc1ccc(NC(=O)CN2CCOCC2)cc1 | 27 | 1.05% | 19.9% | 33.2 | 10.3% | 18.2%
CC(=O)OCC1OC(n2nc(C#N)c(C#N)n2)C(OC(C)=O)C1OC(C)=O (configuration not stated) | 37.9 | -3% | 3.15% | 8.05 | -5.85% | 1.15%
CCCCCCCC(=O)OC(CC)CCCC (configuration not stated) | 5.25 | -9.9% | 1.5% | 8.35 | 3.6% | -1.2%
CC(=O)c1ccc(I)cc1 | 5.15 | -11.7% | 24.6% | 13.8 | 14.1% | 18.1%
CNc1ccc(Cl)cc1C(N)=O | 2.8 | 6.9% | 28.7% | -3.25 | 7.05% | 19.9%
CCOC1=NC(C)C(C)N1 (configuration not stated) | -5.1 | -11.1% | -13.4% | 9.05 | 6.25% | -21.1%
O=C(c1ccccc1)N1CCOCC1 | 9.75 | -2.5% | -3.25% | 12.3 | -0.75% | 13.2%
COc1ccc(OC)c(CCCCC(N)=O)c1 | -19.8 | -8.2% | 7.3% | 1.4 | 0.5% | -9.55%
O=c1nc(OCCO)c([N+](=O)[O-])c(C(Cl)(Cl)Cl)[nH]1 | 61.4 | 89.5% (active) | 81.7% (active) | 36.4 | 80.5% (active) | 92.3% (active)
CC12CC(=O)C3C(CCC4CC(OS(=O)(=O)O)CCC43C)C1CC1OC(=O)C=C12 (configuration not stated) | 18.2 | -8.75% | -5.85% | 15.9 | -0.9% | 25.6%
N#C/C(=C\N1CC(=O)NC1=S)C(=O)c1ccc2ccccc2c1 | -20.4 | 15.6% | -26.2% | 13.5 | 3.25% | -17.4%
O=C(CCN1C(=O)c2ccccc2C1=O)c1cnc(N2C(=O)c3ccccc3C2=O)[nH]1 | 15.6 | -4.45% | 11.4% | -22.4 | 18.9% | 2.5%
